Active and inactive are the calls of the source.

The nature of test [1]: HepG2 liver cancer cell viability effects, profiling panel, resazurin fluorescence, 24 h, PK04 Diversity Set (AID 1172). The settings on record: higher = more signal.
Test [2] in a line: basal S. cerevisiae growth modulation, no modifier, primary screen, OD600, strain BY4716, 24 h, basal condition (AID 1173). As to conditions: OD600, 24 h, higher = more signal, called active from +8 up or from −8 down.
The nature of test [3]: MM1S myeloma cell viability, profiling panel, resazurin fluorescence, basal, 24 h, PK04 Diversity Set (AID 1174).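 Also: MM1S multiple myeloma cell line.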 As to conditions: higher = more signal, called active from +8 up or from −8 down. On the technique in general: Resazurin is reduced to fluorescent resorufin, in cell work by metabolically active cells.
Test [4] addresses Dihydroorotate dehydrogenase (quinone), mitochondrial (Plasmodium falciparum (isolate 3D7)) (UniProt Q08210). As to the kind of experiment: PfDHODH enzyme inhibitors, primary screen, biochemical, C-terminal His tag, absorbance 600 nm (AID 1175).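 Also: recombinant parasite enzyme with a five histidine tag at its C terminus.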 As to conditions: DCIP absorbance 600 nm, higher = more signal, called active from +8 up or from −8 down.
Test [5] can be described thus: S. cerevisiae RM11-1a growth modifiers, primary screen, strain RM11-1a, OD600, basal, 24 h (AID 1177).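 Also: cultures grown under basal conditions with no added stressor.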 As to conditions: OD600, 24 h, higher = more signal, called active from +8 up or from −8 down.
Test [6] is described as follows: E. coli acrAB mutant growth effects, primary screen, E. coli filamentation inducers, strain DRC39, OD650, 24 h (AID 1178).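 Also: growth measured as culture turbidity by optical density at 650 nm.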 The settings on record: higher = more signal, called active from +8 up or from −8 down.
A short description of test [7]: E. coli acrAB mutant growth effects, primary screen, E. coli filamentation inducers, strain DRC39, OD650, 48 h (AID 1179).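 Also: screen aims at cell division blockers that make cells filament.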 As to conditions: E. coli DRC39 delta-acrAB growth, higher = more signal, called active from +8 up or from −8 down.
A short description of test [8]: RPMI8226 myeloma cell viability, profiling panel, resazurin fluorescence, basal, 24 h, PK04 Diversity Set (AID 1180).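 Also: RPMI8826 multiple myeloma cell line at 5000 cells per well.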 The settings on record: higher = more signal.
Test [9] deals with E3 ubiquitin-protein ligase XIAP (Homo sapiens) (UniProt P98170). As to the kind of experiment: XIAP binders, primary screen, biophysical, small-molecule microarray, fluorescence 635 nm (AID 1181).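 Also: score merges 667 nm emission and signal to noise over triplicate slides.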 The settings on record: small-molecule microarray binding, higher = more signal.
Sequence of E3 ubiquitin-protein ligase XIAP (Homo sapiens) (P98170 whole entry, looked up): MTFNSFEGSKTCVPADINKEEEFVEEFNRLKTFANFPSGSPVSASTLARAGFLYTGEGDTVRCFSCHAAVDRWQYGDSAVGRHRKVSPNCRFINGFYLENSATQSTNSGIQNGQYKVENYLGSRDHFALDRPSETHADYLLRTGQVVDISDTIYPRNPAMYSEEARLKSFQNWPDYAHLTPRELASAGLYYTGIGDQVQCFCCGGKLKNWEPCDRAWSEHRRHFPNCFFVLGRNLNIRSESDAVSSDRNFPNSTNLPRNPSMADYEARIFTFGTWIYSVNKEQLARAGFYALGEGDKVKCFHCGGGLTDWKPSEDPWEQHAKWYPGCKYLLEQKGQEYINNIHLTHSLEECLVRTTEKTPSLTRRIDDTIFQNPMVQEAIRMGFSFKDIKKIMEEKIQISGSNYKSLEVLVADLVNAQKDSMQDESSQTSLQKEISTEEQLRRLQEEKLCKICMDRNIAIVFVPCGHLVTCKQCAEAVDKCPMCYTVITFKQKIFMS
Test [10] concerns XIP peptide (Xip251-270) binding. As to the kind of experiment: small-molecule binders of XIP peptide, primary screen, biochemical, small-molecule microarray, fluorescence 635/667 nm, 0.1 µg/mL protein (AID 1182). As to conditions: fluorescent protein binding, 635 nm, higher = more signal, called active from +8 up or from −8 down.
The subject of test [11] is XIP peptide (Xip251-270). As to the kind of experiment: small-molecule binders of XIP peptide, primary screen, biochemical, small-molecule microarray, fluorescence 635/667 nm, 0.5 µg/mL protein (AID 1183). The settings on record: small-molecule microarray binding, fluorescence 635 nm; higher = more signal.
The nature of test [12]: Plasmodium falciparum growth inhibition, primary screen, strain 3D7, DAPI fluorescence, 100 nL (AID 1184).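 Also: parasites grown inside human red blood cells in medium with human serum.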 The settings on record: P. falciparum 3D7 growth, 3 d, higher = more signal.
Test [13] has as its target Homeobox protein Hox-A13 (Mus musculus) (UniProt Q62424). Briefly: inhibitors of HoxA13-DNA binding, primary screen, biochemical, fluorescence polarization, labeled oligonucleotide (AID 1185). As to conditions: 15 min, higher = more signal, called active from +8 up or from −8 down. For orientation: Polarisation of emitted light reports the rotation of a fluorescent probe.

Sequence of Homeobox protein Hox-A13 (Mus musculus) (Q62424 whole entry, looked up): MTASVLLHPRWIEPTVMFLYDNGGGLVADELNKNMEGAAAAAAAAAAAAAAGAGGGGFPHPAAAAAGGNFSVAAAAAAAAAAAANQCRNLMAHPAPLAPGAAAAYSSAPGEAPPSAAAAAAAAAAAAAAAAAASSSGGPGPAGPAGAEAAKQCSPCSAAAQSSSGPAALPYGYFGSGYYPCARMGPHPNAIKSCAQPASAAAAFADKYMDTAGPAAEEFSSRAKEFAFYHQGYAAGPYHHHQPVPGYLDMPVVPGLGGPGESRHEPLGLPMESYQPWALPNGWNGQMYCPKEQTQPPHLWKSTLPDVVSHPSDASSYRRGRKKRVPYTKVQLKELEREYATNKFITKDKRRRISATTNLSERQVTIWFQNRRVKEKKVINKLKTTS
Sequence of Dihydroorotate dehydrogenase (quinone), mitochondrial (Plasmodium falciparum (isolate 3D7)) (Q08210 whole entry, looked up): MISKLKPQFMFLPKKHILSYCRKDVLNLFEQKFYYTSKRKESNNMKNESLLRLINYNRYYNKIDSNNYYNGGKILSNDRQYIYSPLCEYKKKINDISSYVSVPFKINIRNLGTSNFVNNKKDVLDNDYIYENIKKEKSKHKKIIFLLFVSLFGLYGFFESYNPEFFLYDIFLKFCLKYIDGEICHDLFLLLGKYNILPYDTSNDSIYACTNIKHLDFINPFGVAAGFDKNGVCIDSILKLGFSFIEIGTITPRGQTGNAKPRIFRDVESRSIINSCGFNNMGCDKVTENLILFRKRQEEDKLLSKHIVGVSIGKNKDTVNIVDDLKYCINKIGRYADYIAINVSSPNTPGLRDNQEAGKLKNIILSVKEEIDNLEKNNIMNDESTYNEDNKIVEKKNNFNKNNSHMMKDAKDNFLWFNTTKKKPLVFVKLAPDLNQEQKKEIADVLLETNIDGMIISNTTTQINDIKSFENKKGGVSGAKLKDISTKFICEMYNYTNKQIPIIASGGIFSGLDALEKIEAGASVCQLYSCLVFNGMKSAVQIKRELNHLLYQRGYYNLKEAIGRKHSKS

On to `CO[C@H]1COC(=O)[C@H](Cc2ccccc2)NC(=O)CC=C[C@@H](C)[C@H](OC)COC(=O)CC=C[C@@H]1C`, for which the z-score was 0.471 in [1]; -1.43 (inactive) in test [2]; 0.0446 (inactive) in test [3]; -1.06 (inactive) in test [5]; 0.373 (inactive) in test [6]; 0.53 (inactive) in [7]. The z-score in [8] is 0.562; in test [12], 0.0348; in test [13], 1.05 (inactive). The composite z-score in test [4] is 0.0048 (inactive); in test [9], 0.0525; in test [10] it was -0.707 (inactive); in [11], 0.0418.

As for `CCN1C(C)=C(C(=O)OC)[C@@H](c2ccccc2)N2C(=O)[C@@]3(C(=O)OC)O[C@@]12[C@@H]1C(=O)CCC[C@@H]13`, the z-score in test [1] was 0.584; in test [2] it was -0.99 (inactive); in test [3], 1.03 (inactive); in [5] it was 0.989 (inactive); in test [6], -0.275 (inactive); in [7], -0.0144 (inactive). Moreover, the z-score was 0.835 in test [8], -0.625 in test [12] and -0.386 (inactive) in test [13]. The composite z-score is -1.39 (inactive) in test [4], 0.111 in test [9], -0.147 (inactive) in test [10] and -1.03 in test [11].

Regarding `COc1cc([C@@H]2N[C@H](C(=O)O)Cc3c2[nH]c2ccccc32)cc(OC)c1OC`, the z-score is 0.384 in [1]; -0.61 (inactive) in test [2]; 1.39 (inactive) in test [3]; -0.8 (inactive) in test [5]; -0.105 (inactive) in [6]; 0.197 (inactive) in [7]. In addition, the z-score in [8] was 1.03; in test [12], -0.0372; in test [13] it was -1.66 (inactive). Moreover, the composite z-score was -1.7 (inactive) in [4], -0.227 in test [9], -0.374 (inactive) in test [10] and 0.564 in [11].

Consider `CC(=O)Nc1ccc([C@H]2[C@H](C)CC[C@H]3C(=O)N4[C@@H](CC[C@@H](C)[C@@H]4c4ccc(NC(C)=O)cc4)C(=O)N32)cc1`, for which the z-score in test [1] was 1.23; in [2], -1.08 (inactive); in [3], -0.269 (inactive); in [5], 0.897 (inactive); in [6], 1.22 (inactive); in test [7] it was 0.141 (inactive). The z-score was 0.868 in test [8], 0.179 in [12] and -6.37 (inactive) in [13]. The composite z-score in test [4] was 0.124 (inactive); in test [9], -0.0204; in test [10], 1.46 (inactive); in [11], 0.757.

On to `CO[C@H]1COC(=O)CC=C[C@H](C)COC(=O)[C@@H](OCc2ccccc2)C=C[C@@H]1C`, for which the z-score was -0.103 in test [1]; -0.348 (inactive) in test [2]; 1.46 (inactive) in [3]; -1.22 (inactive) in test [5]; 0.566 (inactive) in test [6]; 0.171 (inactive) in test [7]. Besides, the z-score in [8] was 0.627; in [12], -1.58; in [13] it was 1.89 (inactive). Besides, the composite z-score in [4] is -2.5 (inactive); in [9] it was -0.22; in test [10] it was 0.225 (inactive); in test [11], 0.547.

Regarding `CO[C@@H]1COC(=O)[C@H](C)NC(=O)CC=C[C@@H](C)[C@H](OC)COC(=O)[C@H](C)NC(=O)CC=C[C@H]1C`, the z-score was 0.542 in [1]; -0.786 (inactive) in test [2]; 0.102 (inactive) in [3]; -0.161 (inactive) in [5]; 0.884 (inactive) in test [6]; 0.552 (inactive) in test [7]. For the same molecule, the figures for the z-score in test [8], in test [12] and in test [13] were -0.171, 0.363 and 0.229 (inactive), respectively. For the same molecule, the composite z-score in [4] is 0.32 (inactive); in [9], -0.142; in test [10], -0.479 (inactive); in test [11], 0.132.

Take `CO[C@H]1COC(=O)[C@@H](C)NC(=O)CC=C[C@@H](C)[C@H](OC)COC(=O)CC=C[C@@H]1C`: the z-score in [1] is 1.16; in test [2] it was -2.42 (inactive); in test [3] it was 0.563 (inactive); in [5] it was -2.65 (inactive); in [6] it was 1.03 (inactive); in [7] it was 0.505 (inactive). In addition, the results for the z-score in test [8], in test [12] and in test [13] were 0.477, -0.243 and 0.334 (inactive), respectively. In addition, the composite z-score was -0.336 (inactive) in [4], -0.271 in test [9], 0.649 (inactive) in test [10] and 0.517 in test [11].

As to `CCC(=O)[C@]12O[C@@]3([C@@H]4C(=O)OCC[C@@H]41)N(Cc1ccccc1)C(C)=C(C(=O)OC)[C@@H](c1ccccc1)N3C2=O`, the z-score in test [1] is 0.859; in test [2] it was -2.74 (inactive); in test [3], 0.83 (inactive); in [5], -0.704 (inactive); in test [6] it was -0.101 (inactive); in test [7], -0.0892 (inactive). The z-score was 0.95 in [8], 1.24 in test [12] and -4.26 (inactive) in test [13]. Also, the composite z-score in test [4] is 0.0379 (inactive); in test [9], 0.0289; in test [10] it was 0.195 (inactive); in test [11] it was -0.573.

Regarding `COc1cccc([C@@H]2[C@@H](C)CC[C@H]3C(=O)N(C)[C@@H](C(C)C)C(=O)N23)c1`, the z-score in test [1] was 0.989; in [2] it was -1.32 (inactive); in test [3] it was 0.708 (inactive); in test [5], 0.192 (inactive); in [6], 0.847 (inactive); in test [7] it was 0.836 (inactive). The z-score in test [8] was 1.67; in test [12] it was 0.451; in test [13] it was -0.0898 (inactive). For the same molecule, the composite z-score in [4] is 0.295 (inactive); in test [9], 0.258; in test [10], -0.297 (inactive); in test [11] it was 0.247.

For `COc1ccc(-c2ccccc2[C@@H]2N[C@H](C(=O)O)CC[C@H]2C)cc1`, the z-score in test [1] is 0.0637; in [2], -0.611 (inactive); in [3] it was 1.37 (inactive); in [5], 0.649 (inactive); in [6], -0.892 (inactive); in [7] it was 0.0279 (inactive). Further, the z-score in test [8] was 1.61; in test [12], -0.907; in test [13], 1.08 (inactive). Moreover, the composite z-score in test [4] is 0.577 (inactive); in [9] it was -0.113; in [10], 0.351 (inactive); in test [11], 0.0228.

As for `C[C@H]1COC(=O)[C@H](Cc2ccccc2)NC(=O)[C@@H](C)COC(=O)[C@H](Cc2ccccc2)NC1=O`, the z-score in test [1] is 0.24; in [2], -1.23 (inactive); in test [3], 1.04 (inactive); in [5], -1.43 (inactive); in test [6], 0.253 (inactive); in [7], -0.156 (inactive). For the same molecule, the values for the z-score in [8], in [12] and in test [13] were 1.28, -0.703 and 1.01 (inactive), respectively. Besides, the composite z-score in [4] was 0.063 (inactive); in [9], -0.127; in test [10], 0.767 (inactive); in test [11], 0.342.

For the origin of these results see PubChem BioAssay.
